Rows were chosen to be rich in hits. Some 3.5% of all compounds tested hit in one or more screens of this group.
TEAD-YAP inh = TEAD-YAP interaction inhibition; AID 1259422; HEK-TIYL cells, TEAD-Gal4/YAP UAS-luciferase luminescence; inhibition, % at 9.12 µM; 1.4% of 640,000 active; in the data active = inhibition above about 32%
MITF primary = inhibitors of human MITF. AlphaScreen MITF homodimerization, bead proximity signal. inhibition, % at 2.6 µM. 0.91% of 650,000 active; in the data active = inhibition above about 50%
FBW7 activator = human FBW7 E3 ligase activation, primary screen. AlphaScreen FBW7–phospho-cyclin E peptide binding, activator screen. normalized activity (activation), % at 26.1 µM. 0.13% of 650,000 active. AID 1259310; in the data active = normalized activity above about 1.9%;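 note: purified mutant Fbw7 with reduced substrate affinity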
GPR151 activ = activates the human receptor GPR151; 1% of 650,000 active; Q8TDV0; PathHunter beta-arrestin GPR151 cells, luminescence; activation, % at 11.2 µM; in the data active = activation above about 4.9%
Hits are given with their value; . = inactive.

SMILES	TEAD-YAP inh	MITF primary	FBW7 activator	GPR151 activ
O=C(N/N=C/c1ccccc1O)c1cccc2cc[nH]c12	80.9	.	.	.
CCOc1ccccc1N1CCN(S(=O)(=O)c2ccc(OC)c3ccccc23)CC1	.	.	.	.
CCOc1ccc(-c2cc(C(=O)N/N=C(\C)c3cccs3)[nH]n2)cc1	60	.	.	.
COc1ccc(Br)cc1/C=N\NC(=O)CNc1ccccc1C	.	.	.	.
O=C1C(=O)N(C2CCCC2)C(=O)N1CC(=O)N(Cc1ccccc1)C1CCS(=O)(=O)C1 (stereo unspecified)	.	.	.	.
CC[n+]1c(/C=C/c2ccc(N(C)C)cc2)sc2cc(C)ccc21	88.5	.	.	.
O=C(CSc1nnnn1-c1ccc(F)cc1)NCCc1ccccc1	.	.	.	.
CCOc1ccc(S(=O)(=O)N2CCCc3ccccc32)c2cccnc12	48	.	.	.
CC(O)c1ccc(N2Cc3ccccc3C2=O)cc1 (stereo unspecified)	56	.	.	.
CS(=O)(=O)N(CC(=O)N1CCN(c2ccc(F)cc2)CC1)Cc1ccc(Cl)cc1	.	.	.	.
NC1=NCC(O)=C1c1nc2ccccc2s1	.	.	.	.
COc1ccc2c(=O)c(-c3cscn3)coc2c1	44	.	.	.
CN(C)S(=O)(=O)c1ccc(NC(=O)c2ccccc2Br)cc1	.	.	.	.
O=C(CCCn1c(SCC(=O)NCc2ccccc2)nc2ccccc2c1=O)NCc1ccco1	.	.	.	.
Cc1nc2c(cnn2-c2ccccc2)c(=O)n1-c1ccncc1	.	.	.	.
Cc1ccc(OCCN(C)C(=O)C2CC23CCN(C2CCSCC2)CC3)cc1 (stereo unspecified)	.	.	.	.
COc1ccccc1C(=O)N1CCN(Cc2ccc3c(c2)OCO3)CC1	.	.	.	.
OCCCNc1ccc2ncc(-c3cccc4ccccc34)n2n1	.	.	.	.
O=C1NC(=O)N(c2ccc3c(c2)OCO3)C(=O)/C1=C/c1ccc(Br)cc1	.	.	.	.
CCC(=O)Nc1cccc(NC(=O)CSc2nnnn2-c2ccccc2)c1	.	.	.	.
O=C(Cn1cnc2ccccc21)N1CCN(Cc2csc(-c3ccccc3)n2)CC1	45.9	.	.	.
CC1CCN(Cc2cc(Cn3ccnc3)c3cccnc3c2O)CC1	39.4	109.9	.	.
O=C(CSc1ncccc1-c1nc2ccccc2[nH]1)NCc1ccco1	.	.	.	.
COc1ccc(Cc2cnc(NC(=O)COc3ccccc3Cl)s2)cc1	58.0	.	.	.
COc1ccc(-c2noc(CNC(=O)c3ccc(C(C)(C)C)cc3)n2)cc1	.	.	.	.
SMILES	TEAD-YAP inh	MITF primary	FBW7 activator	GPR151 activ
Clc1ccccc1/C=C/c1nc(-c2ccccn2)no1	85	.	.	.
Cc1ccc(C)c(Oc2coc3cc(OCc4cccc(Cl)c4)ccc3c2=O)c1	.	.	.	.
O=C(CN1C(=O)COc2cc(S(=O)(=O)N3CCCCC3)ccc21)NC1CCCCCC1	.	.	.	.
Fc1ccc(-c2nsc3c(N4CCOCC4)ncnc23)cc1	68	.	.	.
Oc1ccc(CCNc2nc(NCc3cccnc3)nc3c2ncn3-c2ccsc2)cc1	.	.	.	.
O=CN1CCN(C(=O)c2ccccc2Cl)CC1	.	.	.	.
O=[N+]([O-])c1ccc(Br)c2ccncc12	62	.	.	.
Cc1csc(NC(=O)CCc2c(C)nc3cc(-c4ccccc4)nn3c2C)n1	38	.	.	.
O=C(CCCl)Nc1nc2c(s1)CCc1ccccc1-2	34.6	.	.	.
CC(C)CC(=O)Nc1nc2ccc(S(=O)(=O)N3CCCCC3)cc2s1	52	.	.	.
Fc1ccccc1-c1cnc2ccc(NCc3ccco3)nn12	39	.	.	.
NC(=O)c1cccc(NC(=O)c2ccccc2-n2cc(NC(=O)C3COc4ccccc4O3)cn2)c1 (stereo unspecified)	.	.	.	.
COC(=O)c1c(NC(=O)c2ccc(Cl)cc2)sc2c1CCN(C(C)=O)C2	.	.	3.3	.
O=C(O)c1cc([N+](=O)[O-])ccc1Sc1ccccc1	.	.	.	.
CCOc1ccccc1CN1CCN(C2CSCCSC2)CC1CCO (stereo unspecified)	.	.	.	.
O=S(=O)(c1ccc(Oc2cccc3ccccc23)nc1)N1CCCC1	.	.	.	.
Cc1cccc(NC(=O)c2cccc(-n3ncc4cc(Nc5ccccc5F)ccc43)c2)c1	.	.	.	.
CC/C(C)=N\NC(=O)c1cc(OC)c(OC)c(OC)c1	58.0	.	.	.
O=C(NC1CCC(CC2CCC(NC(=O)c3ccncc3)CC2)CC1)c1ccncc1 (stereo unspecified)	32	.	.	.
Nc1cc(N=Cc2c(O)[nH]c(=S)[nH]c2=O)ccc1O	.	92	.	.
COc1ccc(CNc2ccc3ncc(-c4ccncc4)n3n2)cc1	65.8	.	.	.
COc1ccc(OC)c(CN2CCC(C(=O)NCc3ccc(C)cc3)CC2)c1	.	.	.	.
c1c2c(cc3sc(N4CCCC4)nc13)OCCO2	71.5	.	.	.
COc1ccc(N(C(=O)c2[nH]ncc2[N+](=O)[O-])C2(C(=O)Nc3ccccc3)CCCCC2)cc1	.	.	.	.
N#Cc1c(Cl)nsc1N/N=C/c1ccccc1	41	.	.	.
SMILES	TEAD-YAP inh	MITF primary	FBW7 activator	GPR151 activ
COc1ccc(NC(=O)Cn2cc(C=O)c3ccccc32)c(OC)c1	.	.	.	.
c1ccc(CNc2ccc3ncc(-c4ccc5c(c4)OCO5)n3n2)nc1	58	.	.	.
COc1cc(CNC(=O)C2CCN(c3nc4ccccc4n3C)CC2)cc(OC)c1OC	.	.	.	.
CN(C)CCN(C)Cc1c(F)cccc1F	.	.	.	.
COc1cc(C2CC(c3c(O)cc(C)oc3=O)=Nc3ccccc3S2)cc(OC)c1O (stereo unspecified)	43.9	.	.	.
CNS(=O)(=O)c1cccc(C(=O)OCC(=O)c2cc(C)n(CC3CCCO3)c2C)c1 (stereo unspecified)	57	.	.	.
CC1CN2C(=O)Cc3c(S(=O)(=O)NCc4cccs4)ccc(c32)S1 (stereo unspecified)	.	.	.	.
O=c1[nH]c2ccc(N=Cc3ccc(O)c(O)c3O)cc2[nH]1	.	67.7	.	.
O=C1N[C@@H](Cc2ccccc2)C(=O)N2CCN(Cc3ccc(Cl)cc3)C[C@H]12	.	.	2.1	.
O=C(Nc1ccc(-c2noc(-c3cccc(Cl)c3)n2)cc1)c1ccco1	54	.	.	.
NC1=C/C(=N\S(=O)(=O)c2ccccc2)c2ccccc2C1=O	96	.	.	.
COc1ccc(-c2ncc(C(N)=O)s2)cc1	49	.	.	.
COc1cccc(/C=N/NC(=O)c2cc(-c3ccc(C)cc3)n[nH]2)c1O	79.2	62.1	.	.
Clc1ccccc1Nc1ncnc2ccc(Br)cc12	.	.	.	.
CC(NC(=O)c1ccccc1[N+](=O)[O-])c1ccc(Br)cc1 (stereo unspecified)	.	.	.	.

Bioassay records: PubChem BioAssay, The Scripps Research Institute Molecular Screening Center
